Screening data: PubChem, National Center for Advancing Translational Sciences (NCATS)
Most compounds without a hit are left out; they make up all but 10% or so of the library.
LMNA splice mod – LMNA splicing modulation. HeLa LMNA splicing GFP/RFP minigene ratio, 48 h. Potency, µM (highest dose often 46.1 µM), inactives show at the highest dose ratio change, negative = inhibition, hits mostly inhibitors. 0.01% of 200,000 active; active = well fitted inhibition curve with a large enough effect in the signal ratio, with a control signal flat, not every such curve was filed as active; inconclusive = small, poorly fitted or top-dose-only effect, or effect the other way, or a change in a side signal; the % refers to the signal ratio; also: potency is read from the fitted curve at half-maximal effect
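S3 HeLa stable clones carrying a lamin A-EGFP splicing minigene plus DsRed2 were seeded at 600 cells/well in Opti-MEM with 2% FBS, pin-dosed and incubated 48 h at 37°C. Acumen cytometry (488 nm) gave the GFP/RFP total-intensity ratio.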
HPGD block – inhibitors of human 15-hydroxyprostaglandin dehydrogenase (HPGD); purified HPGD, NADH fluorescence kinetic, PGE2 substrate; Potency, µM, for inactives: at the top dose activity change, negative = inhibition, most hits filed as inhibitors; 4.3% of 150,000 active; also: potency is read from the fitted curve at half-maximal effect
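20 nM HPGD preincubated 15 min at room temperature with compound in 50 mM Tris-HCl pH 8, 0.01% Tween 20. Started with 1 mM NAD+ and 30 uM prostaglandin E2; NADH fluorescence (360/450 nm) read 5 times over 30-s intervals, last minus first.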
ALDH1A1 block – inhibitors of human aldehyde dehydrogenase 1A1; P00352; Purified ALDH1A1, NADH fluorescence, propionaldehyde substrate; Potency, µM (highest dose often 75.3 µM), inactives show at the highest dose activity, negative = inhibition, hits mostly inhibitors; 7.3% of 220,000 active;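 also: potency is read from the fitted curve at half-maximal effect; plate controls were no enzyme wells and a reference inhibitor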
12-hLO inh – 12-hLO (ALOX12) enzyme inhibition; P18054; purified 12-hLO, xylenol orange hydroperoxide absorbance; Potency, µM (top dose mostly 57.1 µM), inactives show top-dose activity change, negative = inhibition, hits mostly inhibitors; 0.12% of 150,000 active; active = well fitted inhibition curve with a large enough effect; inconclusive = small, poorly fitted or top-dose-only effect; also: potency is read from the fitted curve at half-maximal effect; nearly all actives have a fitted effect of over 55% in size
Target sequence (P18054 whole entry, looked up): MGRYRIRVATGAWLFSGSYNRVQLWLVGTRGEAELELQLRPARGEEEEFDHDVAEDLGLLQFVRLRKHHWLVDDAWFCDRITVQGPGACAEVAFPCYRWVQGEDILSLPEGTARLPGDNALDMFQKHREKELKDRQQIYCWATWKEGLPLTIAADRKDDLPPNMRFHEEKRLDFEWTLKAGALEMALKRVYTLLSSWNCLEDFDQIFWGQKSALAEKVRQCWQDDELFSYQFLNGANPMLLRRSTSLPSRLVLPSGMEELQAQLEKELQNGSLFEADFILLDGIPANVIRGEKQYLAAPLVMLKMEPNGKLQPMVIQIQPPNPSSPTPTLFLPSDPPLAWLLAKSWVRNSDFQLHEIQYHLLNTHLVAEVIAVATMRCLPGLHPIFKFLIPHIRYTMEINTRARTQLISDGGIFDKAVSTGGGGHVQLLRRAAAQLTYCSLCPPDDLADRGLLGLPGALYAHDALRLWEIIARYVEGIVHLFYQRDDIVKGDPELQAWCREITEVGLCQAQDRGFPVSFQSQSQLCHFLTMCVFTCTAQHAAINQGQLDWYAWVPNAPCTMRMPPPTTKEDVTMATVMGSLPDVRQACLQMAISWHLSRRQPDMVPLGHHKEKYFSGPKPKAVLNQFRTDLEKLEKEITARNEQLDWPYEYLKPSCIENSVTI
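Lipoxygenase turnover measured by absorbance at 573 and 405 nm after Fe-XO development. Human 12hLO 150 nM, arachidonate 40 uM, pH 7.0 Hepes buffer with detergent; 15 min compound preincubation, 30 min reaction.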
PNC inhibitor – blocks assembly of the perinucleolar compartment. PC3M PTB-GFP, PNC prevalence imaging, 16 h; active compounds read low. 3.1% of 140,000 active. activity change (PNC), negative = inhibition, % at 10 µM;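 active = readout at or below -70, meaning at least 70% loss of cells showing the perinucleolar compartment, a nuclear body marking cancer cells; inconclusive = readout between -30 and a set limit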;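 also: plate controls were DMSO wells for no effect and camptothecin positive control wells for full effect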
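PC3M cells stably expressing PTB-GFP, 750–1000 cells/well, treated 16 h at 37 °C with compound (23 nl of library stock), in duplicate. After paraformaldehyde fixation and Hoechst stain, imaged at 20x; PNC prevalence scored by image analysis.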
An asterisk follows results filed as active; ? = inconclusive; . = no result shown; [ ] = another dose, or the depositor's remark. Unless noted, calls follow the shape of the dose curve; as a rule, active = well fitted inhibition curve with a large enough effect (not every such curve was filed as active); inconclusive = small, poorly fitted or top-dose-only effect, or another doubt; inactive = no such curve, though single readings can be large or run the other way. Unless noted, % is scaled to controls: 0 for no effect and ±100 for the full control effect.

SMILES	LMNA splice mod	HPGD block	ALDH1A1 block	12-hLO inh	PNC inhibitor
O=C(CC1CCCCC1)NC1CCCC1	-8%	18µM*	10%	1%	36
COc1cccc(C2C3CN(C)CC=C3C(C#N)=C(N)C2(C#N)C#N)c1OC (configuration not stated)	-17%	?	?	0%	?
CCOC(=O)C1CCCN(C(=S)Nc2ccc(OC)cc2)C1 (configuration not stated)	7%[9.22 µM]	.	-1%	.	.
COc1cccc(NC(=O)Cn2cnc3c(nc4n3CCCCC4)c2=O)c1	3%[46 µM]	.	.	.	.
CCOc1cc(C2C3=C(CCCC3=O)NC3=C2C(=O)CCC3)cc(Cl)c1O	0%	-14%	-2%	-7%	14
COC(=O)c1ccc(NC(=O)CN2C(=O)CCC2=O)cc1	3%	32µM*	?	-4%	14
Fc1ccc(CNCc2ccccc2Cl)cc1	?	.	11µM*	.	.
CCOC(=O)/C(C#N)=C1\CCCN1CC(N)=S	5%	?	20µM*	-11%	-8
Clc1ccc(OCc2nn3c(-c4ccco4)nnc3s2)c(Cl)c1	-8%	3.2µM*	-9%	-7%	22
N=C(N)C(N=Nc1ccccc1)C(=N)N (configuration not stated)	.	-8%	2%[13.5 µM]	-3%[11.4 µM]	.
Cc1ccc(C(=O)Nc2ccc3c(c2)CCC3)o1	-4%	22µM*	18µM*	-8%	25
O=C(c1ccc2nc(N3CCOCC3)sc2c1)N1CCCC1	2%	14µM*	5%	-4%	0
COc1ccc(C(=O)N2CCC3(CCCN(c4ncccn4)C3)CC2)cc1	.	-15%	-6%	0%	.
Cc1nc2ccc(NC(=O)c3cc([N+](=O)[O-])cc([N+](=O)[O-])c3Cl)cc2s1	?	7.1µM*	?	-1%	-2
COc1ccc(NC(=O)CSc2nc(O)cc(=O)n2-c2ccccc2OC)cc1	?	-7%	4%	7.1µM*	-11
O=Cc1ccc(-c2nc3ccccc3s2)o1	-6%[46 µM]	.	?	.	.
COc1cc(/C=C2/C(=O)ON=C2c2ccccc2)ccc1O	?	11µM*	?	-5%	29
CCOC(=O)CNC(=O)CSc1ncnc2c1cnn2-c1ccccc1	-4%	-8%	-2%	7%	14
CCOC(=O)C1=C(O)C(=O)N(Cc2ccc(C(C)(C)C)cc2)CC1	.	.	14µM*	.	.
O=C1CC(Cc2ccccc2)C(=O)N1CCc1ccc2c(c1)OCO2 (configuration not stated)	12%	-9%	18µM*	-4%	48
Cn1nnc(NC(=O)c2ccco2)n1	7%	-4%	2%	-3%	24
CN1CCN(C(=O)c2cnn(-c3cccc(Cl)c3)c2C2CCN(C(=O)OC(C)(C)C)CC2)CC1	-13%[46 µM]	.	.	.	.
Cc1ccc(N2CC(NC(=O)CCc3ccccc3)CC2=O)cc1C (configuration not stated)	-3%[46 µM]	.	.	.	.
S=c1[nH]nc(CSCc2ccccc2Cl)n1-c1ccccc1	14%	?	4.5µM*	-11%	-8
CCN(Cc1ccccc1)S(=O)(=O)c1cc(C(=O)NCCCN(C)C)ccc1OC	-3%[46 µM]	.	0%	.	.
SMILES	LMNA splice mod	HPGD block	ALDH1A1 block	12-hLO inh	PNC inhibitor
O=C(O)C1CC=CCC1C(=O)Nc1cccnc1 (configuration not stated)	-2%[46 µM]	.	1%	.	.
COc1ccccc1-c1ccc(Nc2ccc(C(=O)N3CCOCC3)cc2)nn1	-19%	7.9µM*	?	0%	164
COc1cccc(NC(=O)CSc2nnc(-c3ccoc3C)n2-c2ccccc2)c1	9%	-2%	?	-6%	-87*
CCCC(=O)NC(=S)NNC(=O)c1ccc([N+](=O)[O-])cc1	?	-10%	18µM*	2%	?
COc1ccc(/C=C/C=N/NC(=O)COc2ccc(OC)cc2)cc1	6%	-10%	4%	3%	?
CS(=O)(=O)N1CCN(CC2CC3C=CC2C3)CC1 (configuration not stated)	13%	1%	-4%	-1%	-89*
NC(=O)C/C=C\CC(N)=O	.	-12%	-16%[13.5 µM]	2%[11.4 µM]	.
O=C(/C=C/c1ccc(O)cc1)c1ccc(NC2=C(N3CCCCC3)C(=O)c3ccccc3C2=O)cc1	?	-15%	8.9µM*	-22%	18
CN1C(=S)N(c2cccnc2)C(=O)/C1=C\c1ccc(C(C)(C)C)cc1	?	.	7.1µM*	.	.
O=C(NC1CCCCC1)C(=S)NCc1ccccc1	4%[46 µM]	.	-14%	.	.
CCCCCC(=O)NC(NC(=S)N1CCOCC1)C(Cl)(Cl)Cl (configuration not stated)	-14%	-20%	3%	-5%	?
Cc1ccc(NC(=O)CSc2nc3n[nH]c(C)c3c(=N)n2-c2ccccc2C)cc1C	13%[46 µM]	.	.	.	.
COc1ccc(-n2c(=O)c(C)nc3cnc(N4CCNCC4)nc32)cc1	.	-21%	?	3%	.
Cc1ccc(S(=O)(=O)Oc2ccc(/C=C3/N=C(c4ccccc4)OC3=O)cc2)cc1	7%	-25%	8.9µM*	0%	114
CCC(=O)OC1C2CC3=C4CC(=O)OC(c5ccoc5)[C@]4(C)CCC3[C@@](C)(C2=O)C(CC(=O)OC)C1(C)C (some centres not stated)	.	-8%	8%	-1%	.
C=CCn1c(N)c(C(=O)NCCC2=CCCCC2)sc1=S	-12%	14µM*	3.5µM*	-19%	-9
CCN1C(=O)C2(C(C#N)=C(N)Oc3n[nH]c(-c4ccccc4)c32)c2ccccc21 (configuration not stated)	-1%	0%	0%	-3%	23
Cc1cccc(NC(=S)NCc2cccn2C)c1	-3%	-18%	-6%	-18%	?
NNC(=O)CS(=O)(=O)Nc1ncccn1	.	-8%	16%[13.5 µM]	3%[11.4 µM]	.
CCCCCCCCC(=O)NC(NC(=S)N1CCOCC1)C(Cl)(Cl)Cl (configuration not stated)	?	-21%	?	-9%	-100*
Cc1ccc(CNC(=S)Nc2ccc(C)c([N+](=O)[O-])c2)cc1	-10%	.	4%	?	-10
CCN(C(=O)c1sc2nc3n(c(=O)c2c1C)CCCC3)c1ccccc1F	-1%[46 µM]	.	.	.	.
CCOc1ccccc1-c1nc(Cn2c(=O)cc(C)c3c(C)nn(-c4ccccc4)c32)c(C)o1	-1%[46 µM]	.	.	.	.
COc1cccc(CNC(=O)CCC2CCCN(C(=O)Cc3ccccc3F)C2)c1 (configuration not stated)	.	.	11µM*	.	.
COc1ccc2ncc3c(-c4ccc(C)c(C)c4)nn(CC(=O)NC4CCCCC4)c3c2c1	14%[46 µM]	.	.	.	.
